Measurements published in the supplement of paper PMC12819154, “High-throughput peptide-centric local stability assay extends protein–ligand identification to membrane proteins, tissues and bacteria” (Nature Structural & Molecular Biology, 2025).

The targets below were run with CN[C@@H]1C[C@H]2O[C@@](C)([C@@H]1OC)n1c3ccccc3c3c4c(c5c6ccccc6n2c5c31)C(=O)NC4 [staurosporine] (assay: log2 fold change of tryptic peptide abundance, ligand vs vehicle (limited proteolysis) (log2 ratio); higher = more trypsin-susceptible (destabilized)). Conditions: ligand concentration: 20 uM; sample: mouse liver crude lysate; replicate design: treated separately.

Sequence of UniProt Q8C0K5 (Q8C0K5 whole entry): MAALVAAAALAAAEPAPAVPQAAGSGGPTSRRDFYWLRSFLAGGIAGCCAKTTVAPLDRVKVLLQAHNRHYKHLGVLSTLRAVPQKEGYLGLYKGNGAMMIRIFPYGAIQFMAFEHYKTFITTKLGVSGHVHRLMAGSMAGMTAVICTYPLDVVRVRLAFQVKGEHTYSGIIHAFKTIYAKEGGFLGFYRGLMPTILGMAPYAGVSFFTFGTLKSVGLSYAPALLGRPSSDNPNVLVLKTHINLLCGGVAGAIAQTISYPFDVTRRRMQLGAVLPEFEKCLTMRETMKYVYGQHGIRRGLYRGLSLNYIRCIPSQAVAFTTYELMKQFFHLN
Sequence of UniProt Q5SW19 (Q5SW19 whole entry): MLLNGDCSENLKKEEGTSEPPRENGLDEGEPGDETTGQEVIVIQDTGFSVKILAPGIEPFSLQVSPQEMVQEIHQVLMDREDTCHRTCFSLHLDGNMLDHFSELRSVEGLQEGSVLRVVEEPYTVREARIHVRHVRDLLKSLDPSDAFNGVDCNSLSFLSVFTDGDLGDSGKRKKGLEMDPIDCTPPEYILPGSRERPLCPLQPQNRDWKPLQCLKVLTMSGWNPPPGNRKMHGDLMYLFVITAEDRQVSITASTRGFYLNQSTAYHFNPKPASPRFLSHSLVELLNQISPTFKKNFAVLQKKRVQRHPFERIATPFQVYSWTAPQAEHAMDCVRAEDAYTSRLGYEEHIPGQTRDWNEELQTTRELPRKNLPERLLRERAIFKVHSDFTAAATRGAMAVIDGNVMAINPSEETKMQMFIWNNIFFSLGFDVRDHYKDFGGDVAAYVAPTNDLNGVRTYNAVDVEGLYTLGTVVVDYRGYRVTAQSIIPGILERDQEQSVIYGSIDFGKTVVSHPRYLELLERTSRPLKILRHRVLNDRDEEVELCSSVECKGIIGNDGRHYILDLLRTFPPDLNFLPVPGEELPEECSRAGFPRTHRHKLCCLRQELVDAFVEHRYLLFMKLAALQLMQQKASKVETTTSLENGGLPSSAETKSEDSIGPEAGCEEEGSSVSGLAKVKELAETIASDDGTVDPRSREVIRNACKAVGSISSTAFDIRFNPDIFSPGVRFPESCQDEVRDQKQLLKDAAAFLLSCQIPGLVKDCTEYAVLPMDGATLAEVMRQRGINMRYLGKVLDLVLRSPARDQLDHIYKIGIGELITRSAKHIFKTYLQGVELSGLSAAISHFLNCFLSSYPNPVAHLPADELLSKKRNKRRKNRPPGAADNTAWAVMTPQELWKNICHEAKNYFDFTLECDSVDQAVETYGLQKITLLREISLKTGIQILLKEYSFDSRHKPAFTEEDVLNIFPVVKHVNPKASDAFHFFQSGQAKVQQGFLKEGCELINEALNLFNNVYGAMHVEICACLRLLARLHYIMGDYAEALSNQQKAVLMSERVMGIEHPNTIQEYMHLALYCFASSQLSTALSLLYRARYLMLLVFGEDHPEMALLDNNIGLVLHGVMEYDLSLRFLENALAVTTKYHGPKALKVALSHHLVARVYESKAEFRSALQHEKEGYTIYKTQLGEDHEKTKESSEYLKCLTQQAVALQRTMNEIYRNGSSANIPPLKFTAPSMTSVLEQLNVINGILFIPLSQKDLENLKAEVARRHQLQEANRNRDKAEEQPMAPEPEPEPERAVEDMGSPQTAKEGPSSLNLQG
Sequence of UniProt Q91YX5 (Q91YX5 whole entry): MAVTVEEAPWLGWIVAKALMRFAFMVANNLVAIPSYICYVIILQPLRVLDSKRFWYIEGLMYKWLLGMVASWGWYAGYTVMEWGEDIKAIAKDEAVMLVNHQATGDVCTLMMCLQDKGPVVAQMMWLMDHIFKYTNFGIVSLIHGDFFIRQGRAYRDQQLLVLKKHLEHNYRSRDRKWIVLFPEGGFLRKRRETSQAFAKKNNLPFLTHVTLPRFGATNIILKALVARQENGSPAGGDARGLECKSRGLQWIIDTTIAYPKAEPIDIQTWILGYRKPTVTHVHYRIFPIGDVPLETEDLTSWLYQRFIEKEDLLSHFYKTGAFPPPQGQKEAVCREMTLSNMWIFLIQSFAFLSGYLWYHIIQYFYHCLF
Sequence of UniProt Q80XL6 (Q80XL6 whole entry): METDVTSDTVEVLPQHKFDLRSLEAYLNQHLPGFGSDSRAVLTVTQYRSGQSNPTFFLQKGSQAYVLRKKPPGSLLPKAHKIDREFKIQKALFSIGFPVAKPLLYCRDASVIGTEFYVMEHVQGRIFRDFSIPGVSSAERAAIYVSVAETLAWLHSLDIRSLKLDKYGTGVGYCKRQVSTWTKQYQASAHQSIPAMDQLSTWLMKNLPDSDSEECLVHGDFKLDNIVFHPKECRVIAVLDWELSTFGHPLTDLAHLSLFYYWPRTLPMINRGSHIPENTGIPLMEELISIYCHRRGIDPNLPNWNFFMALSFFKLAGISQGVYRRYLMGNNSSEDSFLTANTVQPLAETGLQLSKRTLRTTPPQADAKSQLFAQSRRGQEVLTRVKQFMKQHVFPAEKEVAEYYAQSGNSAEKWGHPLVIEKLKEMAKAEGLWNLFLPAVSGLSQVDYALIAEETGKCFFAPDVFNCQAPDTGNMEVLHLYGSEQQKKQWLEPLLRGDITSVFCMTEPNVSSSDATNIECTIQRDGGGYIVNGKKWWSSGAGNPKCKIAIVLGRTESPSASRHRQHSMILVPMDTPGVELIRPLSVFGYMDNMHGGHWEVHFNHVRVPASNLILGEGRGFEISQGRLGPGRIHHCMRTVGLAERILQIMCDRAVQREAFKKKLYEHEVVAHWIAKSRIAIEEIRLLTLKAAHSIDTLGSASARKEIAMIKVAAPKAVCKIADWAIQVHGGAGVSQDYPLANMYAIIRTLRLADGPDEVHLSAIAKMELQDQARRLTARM
Sequence of UniProt P97872 (P97872 whole entry): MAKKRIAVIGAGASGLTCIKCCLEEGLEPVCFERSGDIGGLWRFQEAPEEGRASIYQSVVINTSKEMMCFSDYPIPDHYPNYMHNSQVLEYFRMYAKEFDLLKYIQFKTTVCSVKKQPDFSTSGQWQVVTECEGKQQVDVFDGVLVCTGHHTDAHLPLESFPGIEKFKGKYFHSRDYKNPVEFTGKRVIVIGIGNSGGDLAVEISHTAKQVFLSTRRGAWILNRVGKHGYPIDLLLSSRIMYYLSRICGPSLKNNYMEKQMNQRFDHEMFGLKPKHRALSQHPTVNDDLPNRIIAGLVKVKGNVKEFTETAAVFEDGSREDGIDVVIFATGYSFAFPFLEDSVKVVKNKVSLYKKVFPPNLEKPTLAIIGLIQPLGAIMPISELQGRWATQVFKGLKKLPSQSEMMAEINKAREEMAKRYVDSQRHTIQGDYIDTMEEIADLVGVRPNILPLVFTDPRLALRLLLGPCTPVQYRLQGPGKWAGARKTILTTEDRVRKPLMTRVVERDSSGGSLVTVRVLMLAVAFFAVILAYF
Sequence of UniProt P54823 (P54823 whole entry): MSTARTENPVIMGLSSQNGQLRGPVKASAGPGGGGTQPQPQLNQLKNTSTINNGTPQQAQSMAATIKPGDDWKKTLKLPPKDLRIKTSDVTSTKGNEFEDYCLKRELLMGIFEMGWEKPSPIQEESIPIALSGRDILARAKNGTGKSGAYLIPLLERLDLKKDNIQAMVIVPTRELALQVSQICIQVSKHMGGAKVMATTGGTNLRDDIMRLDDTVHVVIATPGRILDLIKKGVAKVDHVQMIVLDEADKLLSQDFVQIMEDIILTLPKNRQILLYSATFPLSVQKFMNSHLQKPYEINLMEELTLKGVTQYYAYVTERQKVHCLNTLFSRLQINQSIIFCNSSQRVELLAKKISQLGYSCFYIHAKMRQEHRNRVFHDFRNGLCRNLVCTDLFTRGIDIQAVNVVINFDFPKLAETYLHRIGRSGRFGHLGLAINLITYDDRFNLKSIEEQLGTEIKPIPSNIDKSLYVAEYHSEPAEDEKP
Sequence of UniProt Q6XUX1 (Q6XUX1 whole entry): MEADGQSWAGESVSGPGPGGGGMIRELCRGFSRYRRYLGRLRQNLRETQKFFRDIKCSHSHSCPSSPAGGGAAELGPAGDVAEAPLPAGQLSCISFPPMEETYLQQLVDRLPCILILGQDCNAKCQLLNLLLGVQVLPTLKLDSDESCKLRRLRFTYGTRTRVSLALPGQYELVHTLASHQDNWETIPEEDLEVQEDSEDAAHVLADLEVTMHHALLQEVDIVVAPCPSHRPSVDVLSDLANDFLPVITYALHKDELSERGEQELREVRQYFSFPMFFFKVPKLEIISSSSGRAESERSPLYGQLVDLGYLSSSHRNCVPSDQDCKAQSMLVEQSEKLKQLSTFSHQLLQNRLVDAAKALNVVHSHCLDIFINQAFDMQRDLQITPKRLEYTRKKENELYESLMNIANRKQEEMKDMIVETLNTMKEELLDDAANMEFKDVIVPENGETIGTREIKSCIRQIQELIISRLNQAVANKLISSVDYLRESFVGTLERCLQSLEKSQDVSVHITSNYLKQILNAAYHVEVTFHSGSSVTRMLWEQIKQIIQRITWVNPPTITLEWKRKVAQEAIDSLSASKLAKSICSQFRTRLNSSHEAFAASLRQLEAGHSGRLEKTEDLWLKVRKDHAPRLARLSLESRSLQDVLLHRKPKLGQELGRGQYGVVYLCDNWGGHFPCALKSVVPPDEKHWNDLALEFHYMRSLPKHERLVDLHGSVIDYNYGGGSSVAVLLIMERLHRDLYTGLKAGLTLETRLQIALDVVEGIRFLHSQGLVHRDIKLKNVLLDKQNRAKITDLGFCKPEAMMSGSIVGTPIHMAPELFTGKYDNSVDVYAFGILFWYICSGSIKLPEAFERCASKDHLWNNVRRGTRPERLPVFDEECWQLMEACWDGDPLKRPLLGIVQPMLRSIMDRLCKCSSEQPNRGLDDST
Sequence of UniProt O89079 (O89079 whole entry): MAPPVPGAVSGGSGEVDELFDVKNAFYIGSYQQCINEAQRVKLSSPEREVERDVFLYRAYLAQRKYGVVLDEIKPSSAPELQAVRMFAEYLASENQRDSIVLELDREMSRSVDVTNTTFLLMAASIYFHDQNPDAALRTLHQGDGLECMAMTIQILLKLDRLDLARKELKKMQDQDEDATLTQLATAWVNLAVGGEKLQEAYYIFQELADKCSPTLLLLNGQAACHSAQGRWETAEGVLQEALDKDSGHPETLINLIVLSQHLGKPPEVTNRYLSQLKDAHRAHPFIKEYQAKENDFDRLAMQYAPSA

| Target | log2 fold change |
| --- | --- |
| UniProt P70451 (peptide sequence: NCLVGENNTLK, peptide start residue: 690) | -2 |
| UniProt P08226 (peptide sequence: LQAEIFQAR, peptide start residue: 262) | 0.428 |
| UniProt Q3UU96 (peptide sequence: LHREDFEILK, peptide start residue: 72) | -1.65 |
| UniProt Q8R123 (peptide sequence: LSMVPSSAR, peptide start residue: 125) | -0.276 |
| UniProt Q64133 (peptide sequence: ELGIETYK, peptide start residue: 83) | -0.486 |
| UniProt Q80XL6 (peptide sequence: NLPDSDSEECLVHGDFK, peptide start residue: 206) | -0.421 |
| UniProt P47754 (peptide sequence: TSVETALR, peptide start residue: 122) | -0.836 |
| UniProt Q8JZY4 (peptide sequence: YLYLCVFHK, peptide start residue: 178) | 0.47 |
| UniProt P97872 (peptide sequence: DSSGGSLVTVR, peptide start residue: 507) | -1.1 |
| UniProt P53395 (peptide sequence: DRTEPVTGFQK, peptide start residue: 251) | 0.423 |
| UniProt Q5SW19 (peptide sequence: YLELLER, peptide start residue: 517) | -0.493 |
| UniProt Q6XUX1 (peptide sequence: SLQDVLLHR, peptide start residue: 640) | -1.84 |
| UniProt Q9ET43 (peptide sequence: SRLSAIEIDIPVVSHST, peptide start residue: 228) | -0.532 |
| UniProt Q9JM52 (peptide sequence: GNALKEDCIAYICR, peptide start residue: 122) | -0.672 |
| UniProt Q9Z2B9 (peptide sequence: KIPAPFRPQIR, peptide start residue: 313) | -1.34 |
| UniProt Q99N91 (peptide sequence: GNEYQPSNIK, peptide start residue: 50) | 0.323 |

| Target | log2 fold change |
| --- | --- |
| UniProt O70589 (peptide sequence: FTSSPGLSTEDLKR, peptide start residue: 48) | -2.83 |
| UniProt Q8VI63 (peptide sequence: ITDFEFK, peptide start residue: 35) | 0.579 |
| UniProt Q8BHC4 (peptide sequence: HVVQPGYPAHR, peptide start residue: 37) | 0.384 |
| UniProt P56593 (peptide sequence: FSNFAPLGIPR, peptide start residue: 360) | -0.352 |
| UniProt Q922S4 (peptide sequence: AMGNRPMEMMDR, peptide start residue: 838) | 0.447 |
| UniProt Q9JHU3 (peptide sequence: HVETGEIVALKK, peptide start residue: 23) | -2.31 |
| UniProt O89079 (peptide sequence: KYGVVLDEIKPSSAPELQAVR, peptide start residue: 65) | -0.856 |
| UniProt Q8CIN4 (peptide sequence: TIVSIGDPK, peptide start residue: 238) | -2.05 |
| UniProt P54823 (peptide sequence: LDLKKDNIQAMVIVPTR, peptide start residue: 158) | 1.16 |
| UniProt Q91YX5 (peptide sequence: DQQLLVLKK, peptide start residue: 157) | 0.642 |
| UniProt Q8C0K5 (peptide sequence: GEHTYSGIIHAFK, peptide start residue: 164) | 0.837 |
| UniProt Q8BW96 (peptide sequence: IMISDFGLSK, peptide start residue: 161) | -1.32 |
| UniProt Q3UTQ8 (peptide sequence: DIKPENLLISHNDVLK, peptide start residue: 135) | -1.56 |
| UniProt P37172 (peptide sequence: GSWQGENVAVK, peptide start residue: 225) | -2.41 |
| UniProt Q8BH59 (peptide sequence: LQVAGEITTGPR, peptide start residue: 457) | 0.568 |
